# The full ranking holds about 81,000 sequences; the median of “one-hybrid fitness for binding parS DNA” is about -0.17, and the highest 2% start at about 0.51. The entries come from a sample that favours the highest values as a whole.
# B1: Caulobacter ParB omega fusion; a variant is named by its letters at X, in order, B8GW30 (parent)
# chain: MESVVVGEPGMSEGRRGLGRGLSALLGEVDAAPAQAPGEQLGGSREAPIEILQRNPDQPRRTFREEDLEDLSNSIREKGVLQPILVRPSPDTAGEYQIVAGERAWRAAQRAGLKTVPIMVRELDDLAVLEIGIIENVQRADLNVLEEALSYKVLMEKFERTQENIAQTIGKSXSHVANXMRLLXLPDEVQSYLVSGELTAXHARAIAAAADPVALAKQIIEGGLSVRETEALARKAPNLSAGKSKGGRPPRVKDTDTQALESDLSSVLGLDVSIDHRGSTGTLTITYATLEQLDDLCNRLTRGI
# Variants of: B1
# Experiment: one-hybrid fitness for binding parS DNA (scaled: cognate 1, non-cognate 0); higher = stronger binding
# Conditions: with parS DNA site
# Outline: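 Values were rescaled so that cognate is 1 and non-cognate is 0. Each is a fitness, the log change in a variant's read ratio to wild type from Illumina reads of plasmids before and after selection, with three replicate libraries pooled and variants under 10 reads dropped. Selection of the Caulobacter ParB libraries, four specificity codons randomised, used E. coli USO with a HIS3 reporter, site 19 bp from the promoter, on M9-minus-histidine with 0.1 mM IPTG and 5 mM 3-AT for 48 hours at 37°C.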
row,Variant,one-hybrid fitness for binding parS DNA
1,QRLS,≤ 0.2
2,RCPM,0.203
3,QMWS,≤ 0.2
4,SDGC,≤ 0.2
5,MATR,≤ 0.2
6,VQVL,≤ 0.2
7,PGTH,≤ 0.2
8,KCMT,≤ 0.2
9,GHPI,≤ 0.2
10,YKKF,≤ 0.2
11,RMLD,≤ 0.2
12,RMLT,0.974
13,RCLT,0.966
14,RPLT,≤ 0.2
15,RSLT,0.846
16,RDLT,≤ 0.2
17,RILT,0.89
18,RMLP,≤ 0.2
19,RSLP,≤ 0.2
20,RILN,0.422
21,RSLH,0.207
22,RILD,≤ 0.2
23,QFVS,≤ 0.2
24,EYRS,≤ 0.2
25,FKLR,≤ 0.2

row,Variant,one-hybrid fitness for binding parS DNA
1,GPRL,≤ 0.2
2,HRFW,≤ 0.2
3,QVAA,≤ 0.2
4,QNKG,≤ 0.2
5,GITA,≤ 0.2
6,YHLM,≤ 0.2
7,YQRH,≤ 0.2
8,STFL,≤ 0.2
9,RKSE,≤ 0.2
10,PSQM,≤ 0.2
11,HSHL,≤ 0.2
12,RTLT,0.936
13,RTLK,≤ 0.2
14,RHLT,0.834
15,RHLN,0.376
16,RTLF,0.267
17,RHLP,≤ 0.2
18,TKSI,≤ 0.2
19,DEMS,≤ 0.2
20,YRHE,≤ 0.2
21,PEDT,≤ 0.2
22,VYPT,≤ 0.2
23,RRGN,0.777
24,RCGN,0.445
25,RRGS,0.639

row,Variant,one-hybrid fitness for binding parS DNA
1,RRGH,≤ 0.2
2,RRGD,≤ 0.2
3,RRGP,≤ 0.2
4,WDVG,≤ 0.2
5,IHRW,≤ 0.2
6,RLYP,≤ 0.2
7,RLDD,≤ 0.2
8,RLNY,0.495
9,RLDP,≤ 0.2
10,RLRD,≤ 0.2
11,RLNQ,≤ 0.2
12,RLYG,1.03
13,RLRK,≤ 0.2
14,RLNG,1.01
15,RLYH,0.271
16,RLRG,0.966
17,RLDG,0.931
18,CISS,≤ 0.2
19,EWYV,≤ 0.2
20,QRYM,≤ 0.2
21,QVRQ,≤ 0.2
22,THSV,≤ 0.2
23,AQCS,≤ 0.2
24,NWKY,≤ 0.2
25,KFYT,≤ 0.2

row,Variant,one-hybrid fitness for binding parS DNA
1,RQMH,0.292
2,RQMG,0.973
3,RQMS,0.998
4,RQMY,0.474
5,RQML,≤ 0.2
6,RQMD,≤ 0.2
7,RQMM,0.33
8,RQMC,0.945
9,RQMN,0.423
10,RQMP,≤ 0.2
11,RQMQ,≤ 0.2
12,RQMT,0.881
13,DRVV,≤ 0.2
14,NSRG,≤ 0.2
15,SMFV,≤ 0.2
16,FLVT,≤ 0.2
17,RNIH,≤ 0.2
18,RNWP,≤ 0.2
19,RNLN,0.251
20,RNLS,0.895
21,RNHH,≤ 0.2
22,RNWN,≤ 0.2
23,RNHS,0.911
24,RNPG,0.433
25,RNIG,0.597

row,Variant,one-hybrid fitness for binding parS DNA
1,RNWS,0.705
2,RNLD,≤ 0.2
3,RNHP,≤ 0.2
4,MDVV,≤ 0.2
5,QCYT,≤ 0.2
6,GRNR,≤ 0.2
7,EQIG,≤ 0.2
8,FSEV,≤ 0.2
9,HKDS,≤ 0.2
10,YPGT,≤ 0.2
11,ADYG,≤ 0.2
12,CAGL,≤ 0.2
13,RNPS,0.478
14,RNGS,0.873
15,RNQH,≤ 0.2
16,RNYS,0.85
17,RNQS,0.921
18,RNSP,≤ 0.2
19,RNGD,≤ 0.2
20,RNQP,≤ 0.2
21,RNSS,0.967
22,RNGP,≤ 0.2
23,RNYH,≤ 0.2
24,RNSN,0.385
25,GNAI,≤ 0.2

row,Variant,one-hybrid fitness for binding parS DNA
1,MPRT,≤ 0.2
2,LHGD,≤ 0.2
3,GSGG,≤ 0.2
4,TQRY,≤ 0.2
5,LATY,≤ 0.2
6,GQKN,≤ 0.2
7,HRKI,≤ 0.2
8,RNID,≤ 0.2
9,RNCS,0.83
10,RNIN,≤ 0.2
11,RNRP,≤ 0.2
12,RNCD,≤ 0.2
13,RNIS,0.65
14,RNCN,0.304
15,RNRN,0.371
16,RNRS,0.961
17,ELGN,≤ 0.2
18,PYSK,≤ 0.2
19,NITG,≤ 0.2
20,KRPK,≤ 0.2
21,EVIR,≤ 0.2
22,FSHN,≤ 0.2
23,RCFI,≤ 0.2
24,IRLE,≤ 0.2
25,PFDT,≤ 0.2

row,Variant,one-hybrid fitness for binding parS DNA
1,RPFA,≤ 0.2
2,RWFA,0.298
3,RCFA,0.589
4,RNFA,0.301
5,RSFA,0.558
6,RDFA,≤ 0.2
7,IFQR,≤ 0.2
8,PTLA,≤ 0.2
9,RHAD,≤ 0.2
10,RHFG,0.876
11,RHAG,0.969
12,RHAH,0.202
13,RHFF,≤ 0.2
14,RHFY,0.377
15,DYKT,≤ 0.2
16,SRQA,≤ 0.2
17,DEKR,≤ 0.2
18,SVMF,≤ 0.2
19,RCFT,0.955
20,RSFH,≤ 0.2
21,RSFN,0.383
22,REFT,≤ 0.2
23,RPFT,≤ 0.2
24,RSFT,0.751
25,WLLH,≤ 0.2

row,Variant,one-hybrid fitness for binding parS DNA
1,REVI,≤ 0.2
2,SAPY,≤ 0.2
3,RMWG,0.991
4,RMWR,≤ 0.2
5,RLWG,0.995
6,RLWR,≤ 0.2
7,RMWY,0.497
8,RTWF,0.275
9,RRWF,≤ 0.2
10,RRWG,0.906
11,RTWG,1.03
12,RLWQ,≤ 0.2
13,RRWK,≤ 0.2
14,RTWQ,≤ 0.2
15,CQNS,≤ 0.2
16,QVGP,≤ 0.2
17,QTRM,≤ 0.2
18,ARLQ,≤ 0.2
19,CHSG,≤ 0.2
20,RCML,0.201
